# Inconclusive results are not listed. Entries that show only a call come without a potency. Some structures have more than one record in an assay (separate samples or runs), and their calls can disagree. Activity calls are given as the source filed them. Unless noted, calls follow the shape of the dose curve; as a rule, active = well fitted curve in the direction sought with a large enough effect in the repeat runs; inconclusive = weak or mixed curves; inactive = no such curve, though single readings can be large; an effect the other way counts as inactive or inconclusive.
# Key:
# [1] = qHTS assay to identify small molecule antagonists of the glucocorticoid receptor (GR) signaling pathway - cell viability counter screen (AID 720693); also: nearly all actives have a fitted effect of over 55% in size
# [2] = qHTS assay for identifying genotoxic compounds that show differential cytotoxicity against isogenic chicken DT40 cell lines with known DNA damage response pathways - wild type cell line (AID 743012); also: nearly all actives have a fitted effect of over 60% in size
# Summary of the method: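 First, wild type DT40 cells were plated at 300 per well and equilibrated about 0.5 h at 37 C/5% CO2. Next, compounds in DMSO were added and exposure lasted 40 h. Finally, CellTiter-Glo was added for 30 min at room temperature and luminescence recorded.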
# [3] = qHTS assay for identifying genotoxic compounds that show differential cytotoxicity against isogenic chicken DT40 cell lines with known DNA damage response pathways - Rev3 mutant cell line (AID 743014); also: nearly all actives have a fitted effect of over 55% in size; also: potency is read from the fitted curve at half-maximal effect
# [4] = qHTS assay for identifying genotoxic compounds that show differential cytotoxicity against isogenic chicken DT40 cell lines with known DNA damage response pathways - Rad54/Ku70 mutant cell line (AID 743015); also: nearly all actives have a fitted effect of over 60% in size; also: potency is read from the fitted curve at half-maximal effect
# [5] = qHTS assay to identify small molecule antagonists of the androgen receptor (AR) signaling pathway - cell viability counter screen (AID 743033; also: nearly all actives have a fitted effect of over 45% in size)
# [6] = qHTS assay to identify small molecule antagonists of the androgen receptor (AR) signaling pathway using the MDA cell line - cell viability counter screen (AID 743041; also: nearly all actives have a fitted effect of over 45% in size)
# Summary of the method: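 Same-well cytotoxicity was assessed by CellTiter-Fluor in MDA-kb2 AR-luc cells after 16 h of compound treatment under R1881 agonism.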
# [7] = molecular target: Androgen receptor (Homo sapiens) (UniProt P10275); test: qHTS assay to identify small molecule antagonists of the androgen receptor (AR) signaling pathway (AID 743035; active = well fitted inhibition curve with a large enough effect in the signal ratio in the repeat runs, not every such curve was filed as active; the % refers to the signal ratio)
# Summary of the method: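 Beta-lactamase FRET read (2 h RT incubation with LiveBLAzer B/G) following 16 h of compound plus R1881 treatment of AR-UAS-bla HEK293 cells, which had been pre-incubated 4 h at 37C.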
# [8] = molecular target: Androgen receptor (Homo sapiens) (UniProt P10275); test: qHTS assay to identify small molecule agonists of the androgen receptor (AR) signaling pathway (AID 743036; active = well fitted activation curve with a large enough effect in the signal ratio in the repeat runs, with a control signal flat, not every such curve was filed as active; the % refers to the signal ratio)
# Summary of the method: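 Beta-lactamase under UAS control, stably integrated in HEK293 GripTite cells, reports receptor activation. After 16 h compound treatment, cells received FRET substrate for 2 h at room temperature before fluorescence reading.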
# [9] = molecular target: Androgen receptor (Homo sapiens) (UniProt P10275); test: qHTS assay to identify small molecule agonists of the androgen receptor (AR) signaling pathway using the MDA cell line (AID 743040; also: nearly all actives have a fitted effect of over 20% in size)
# Summary of the method: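 Human breast carcinoma MDA-kb2 reporter cells (MMTV-luc, AR/GR elements) were treated for 16 h at 37C in 0% CO2 following a 5 h settling period. Signal was quantified by ONE-Glo luminescence.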
# [10] = molecular target: Androgen receptor (Homo sapiens) (UniProt P10275); test: qHTS assay to identify small molecule antagonists of the androgen receptor (AR) signaling pathway using the MDA cell line (AID 743042; also: nearly all actives have a fitted effect of over 55% in size)
# Summary of the method: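 MDA-kb2 breast carcinoma cells carrying MMTV-luciferase (AR/GR responsive) were co-treated with compounds and the agonist R1881 for 16 h at 37C. Inhibition read as ONE-Glo luminescence; CellTiter-Fluor fluorescence measured in parallel for cytotoxicity.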
# Androgen receptor (Homo sapiens), sequence (P10275 whole entry, looked up): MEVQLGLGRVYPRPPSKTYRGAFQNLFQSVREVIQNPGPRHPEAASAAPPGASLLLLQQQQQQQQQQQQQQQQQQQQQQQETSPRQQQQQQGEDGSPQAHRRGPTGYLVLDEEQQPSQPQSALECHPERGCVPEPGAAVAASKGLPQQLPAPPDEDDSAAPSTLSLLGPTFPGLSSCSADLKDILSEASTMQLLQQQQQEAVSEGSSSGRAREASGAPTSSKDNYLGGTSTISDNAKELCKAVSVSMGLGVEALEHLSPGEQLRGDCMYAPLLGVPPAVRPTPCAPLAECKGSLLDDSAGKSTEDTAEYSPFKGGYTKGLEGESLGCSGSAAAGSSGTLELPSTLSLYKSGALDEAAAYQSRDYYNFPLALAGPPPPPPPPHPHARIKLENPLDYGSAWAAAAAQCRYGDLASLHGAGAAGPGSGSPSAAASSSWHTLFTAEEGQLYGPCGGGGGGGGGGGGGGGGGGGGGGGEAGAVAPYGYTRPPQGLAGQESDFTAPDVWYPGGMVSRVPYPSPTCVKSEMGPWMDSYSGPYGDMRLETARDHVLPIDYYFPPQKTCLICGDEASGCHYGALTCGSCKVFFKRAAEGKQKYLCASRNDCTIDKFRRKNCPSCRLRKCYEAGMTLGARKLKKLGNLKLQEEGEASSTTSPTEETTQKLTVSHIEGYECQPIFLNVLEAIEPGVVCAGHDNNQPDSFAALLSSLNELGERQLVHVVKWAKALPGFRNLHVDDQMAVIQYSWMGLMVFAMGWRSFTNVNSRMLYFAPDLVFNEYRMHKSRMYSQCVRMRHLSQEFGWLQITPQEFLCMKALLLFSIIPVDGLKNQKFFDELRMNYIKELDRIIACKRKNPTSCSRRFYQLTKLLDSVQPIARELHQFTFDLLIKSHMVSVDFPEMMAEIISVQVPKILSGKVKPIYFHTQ
smiles,measurement,setting,value
CCO[Si](CCCN=C=O)(OCC)OCC,outcome,[1],inactive
same,Potency,[2],inactive
same,Potency,[3],inactive
same,Potency,[4],inactive
same,outcome,[5],inactive
same,Potency,[6],inactive
COc1ccc(NC(C)=O)cc1,outcome,[1],inactive
same,Potency,[2],inactive
same,Potency,[3],inactive
same,Potency,[4],inactive
same,outcome,[5],inactive
same,Potency,[7],inactive
same,outcome,[8],inactive
same,Potency,[9],inactive
same,Potency,[6],inactive
same,outcome,[10],inactive
Nc1ccc2cc(S(=O)(=O)O)ccc2c1,outcome,[1],inactive
same,Potency,[2],inactive
same,Potency,[3],inactive
same,Potency,[4],inactive
same,outcome,[5],inactive
same,Potency,[6],inactive
COc1ccc(N=[N+]([O-])c2ccc(OC)cc2)cc1,outcome,[1],inactive
same,Potency,[2],inactive
same,Potency,[3],inactive
same,Potency,[4],inactive
same,outcome,[5],inactive
same,Potency,[6],inactive
CCCCOCC(C)OCC(C)O (stereo unspecified),outcome,[1],inactive
same,Potency,[2],inactive
same,Potency,[3],inactive
same,Potency,[4],inactive
same,outcome,[5],inactive
same,Potency,[6],inactive
COCc1ccc(COC)cc1,outcome,[1],inactive
same,Potency,[2],inactive
same,Potency,[3],inactive
same,Potency,[4],inactive
same,outcome,[5],inactive
same,Potency,[6],inactive
COc1cc(CCC(C)=O)ccc1O,outcome,[1],inactive
same,Potency,[2],inactive
same,Potency,[3],inactive
same,Potency,[4],inactive
same,outcome,[5],inactive
same,Potency,[9],inactive
same,Potency,[6],inactive
same,outcome,[10],inactive
C=C[Si](OC)(OC)OC,outcome,[1],inactive
same,Potency,[2],inactive
same,Potency,[3],inactive
same,Potency,[4],inactive
same,outcome,[5],inactive
same,Potency,[6],inactive
NC(=O)c1ncn([C@@H]2O[C@H](CO)[C@@H](O)[C@H]2O)c1O,outcome,[1],inactive
same,Potency,[2],inactive
same,Potency,[3],inactive
same,Potency,[4],inactive
same,outcome,[5],inactive
same,Potency,[6],inactive
C=CCn1c(=O)n([C@@H]2O[C@H](CO)[C@@H](O)[C@H]2O)c2nc(N)[nH]c(=O)c21,outcome,[1],inactive
same,Potency,[2],inactive
same,Potency,[3],inactive
same,outcome,[5],inactive
same,Potency,[7],inactive
same,outcome,[8],inactive
same,Potency,[9],inactive
same,Potency,[6],inactive
same,outcome,[10],inactive
N#CCN(CC#N)CCN(CC#N)CC#N,outcome,[1],inactive
same,Potency,[2],inactive
same,Potency,[3],inactive
same,Potency,[4],inactive
same,outcome,[5],inactive
same,Potency,[6],inactive
CCCCC=O,outcome,[1],inactive
same,Potency,[2],inactive
same,Potency,[3],inactive
same,Potency,[4],inactive
same,outcome,[5],inactive
same,Potency,[6],inactive
C[C@H](O)C(=O)Nc1c(I)c(C(=O)NC(CO)CO)c(I)c(C(=O)NC(CO)CO)c1I,outcome,[1],inactive
same,Potency,[2],inactive
same,Potency,[3],inactive
same,Potency,[4],inactive
same,Potency,[6],inactive
CO,outcome,[1],inactive
same,Potency,[2],inactive
same,Potency,[3],inactive
same,Potency,[4],inactive
same,outcome,[5],inactive
same,Potency,[6],inactive
CC(C)(O)c1ccccc1,outcome,[1],inactive
same,Potency,[2],inactive
same,Potency,[3],inactive
same,outcome,[5],inactive
same,Potency,[6],inactive
CCCCCOC(=O)Nc1nc(=O)n([C@@H]2O[C@H](C)[C@@H](O)[C@H]2O)cc1F,outcome,[1],inactive
same,Potency,[2],inactive
same,Potency,[3],inactive
same,Potency,[4],inactive
same,outcome,[5],inactive
same,Potency,[6],inactive
Nc1[nH]c(=O)ncc1F,outcome,[1],inactive
same,Potency,[2],inactive
same,Potency,[3],inactive
same,outcome,[5],inactive
same,Potency,[6],inactive
NC(=S)Nc1cccc2ccccc12,"viability change, negative = cytotoxic",[1],-9.87% [at 7.04 µM] (inactive)
same,"activity change, negative = cytotoxicity",[2],28.7% [at 8.52 µM] (inactive)
same,"activity, negative = cytotoxicity",[3],-8.62% [at 8.53 µM] (inactive)
same,"activity change, negative = cytotoxicity",[5],0.303% [at 7.04 µM] (inactive)
same,"viability change, negative = cytotoxic",[6],-0.0936% [at 8.47 µM] (inactive)
CCCCN(CCO)CCO,outcome,[1],inactive
same,Potency,[2],inactive
same,Potency,[3],inactive
same,Potency,[4],inactive
same,outcome,[5],inactive
same,Potency,[6],inactive
O=C(O)c1ccccc1S,outcome,[1],inactive
same,Potency,[2],inactive
same,Potency,[3],inactive
same,Potency,[4],inactive
same,outcome,[5],inactive
same,Potency,[6],inactive
CCO[Si](C)(OCC)OCC,outcome,[1],inactive
same,Potency,[2],inactive
same,Potency,[3],inactive
same,Potency,[4],inactive
same,outcome,[5],inactive
same,Potency,[6],inactive
[O-][N+](=Nc1ccccc1)c1ccccc1,outcome,[1],inactive
same,Potency,[2],inactive
same,Potency,[3],inactive
same,Potency,[4],26.6 µM (active) and inactive
same,outcome,[5],inactive
same,Potency,[6],inactive
CCN1CCN(c2cc3c(cc2F)c(=O)c(C(=O)O)cn3C2CC2)CC1,outcome,[1],inactive
same,Potency,[2],inactive
same,Potency,[3],inactive
same,outcome,[5],inactive
same,Potency,[7],inactive
same,outcome,[8],inactive
same,Potency,[9],inactive
same,Potency,[6],inactive
same,outcome,[10],inactive
CC(C)COC(=O)c1ccccc1O,outcome,[1],inactive
same,Potency,[2],inactive
same,Potency,[3],24.3 µM (active)
same,Potency,[4],inactive
same,outcome,[5],inactive
same,Potency,[6],inactive
Nc1cc(N)cc(C(=O)O)c1,outcome,[1],inactive
same,Potency,[2],inactive
same,Potency,[3],inactive
same,Potency,[4],inactive
same,outcome,[5],inactive
same,Potency,[6],inactive
O=C(O)c1cccc(C(=O)O)n1,outcome,[1],inactive
same,Potency,[2],inactive
same,Potency,[3],inactive
same,Potency,[4],inactive
same,outcome,[5],inactive
same,Potency,[6],inactive
CCOC(=O)[C@H](CCc1ccccc1)N[C@@H](C)C(=O)N1CCC[C@H]1C(=O)O,outcome,[1],inactive
same,Potency,[2],inactive
same,Potency,[3],inactive
same,Potency,[4],inactive
same,outcome,[5],inactive
same,Potency,[6],inactive
CCCCCCCCCCCCCCCCCCOCC(O)CO (stereo unspecified),outcome,[1],inactive
same,Potency,[2],inactive
same,Potency,[3],inactive
same,outcome,[5],inactive
same,Potency,[6],inactive
C1=C\CC/C=C\CC/C=C\CC/1,outcome,[1],inactive
same,Potency,[2],inactive
same,Potency,[3],inactive
same,Potency,[4],inactive
same,outcome,[5],inactive
same,Potency,[6],inactive
